aSyn 5UTR act = Activators working through SNCA 5'UTR binding (MLPCN) | hit rate 7.1% among 300,000 | activity score, % (tested at 7.5 µM), hits read low | alpha-synuclein 5'UTR reporter, activators screen; in the data active means activity score below about -60%
Large screens that a line does not name were inactive. Not all results are given here.

CCOc1ccc(C(=O)NCc2cccs2)cc1	aSyn 5UTR act -105
COc1cc(Br)cc(/C=N/NC(=O)Cc2ccc(C(F)(F)F)cc2[N+](=O)[O-])c1O	none
CCOC(=O)C(C#N)c1ccccn1 (centres undefined)	aSyn 5UTR act -69.6
Cc1ccnc(N/N=C/c2ccccc2)n1	aSyn 5UTR act -90
O=[N+]([O-])c1ccc(NNC(=S)Nc2ccccc2)cc1	aSyn 5UTR act -122.0
Cc1cc(C)n2nc(C(=O)Nc3ccc4c(c3)CCC4)nc2n1	aSyn 5UTR act -101
c1ccc(CSc2nnc(-c3c[nH]c4ccccc34)o2)cc1	aSyn 5UTR act -151
Cc1cc(C)cc(NC(=O)N2CCc3ccccc3C2)c1	aSyn 5UTR act -111
Cc1ccc(S(=O)(=O)N2CCCCC2)cc1NC(=O)c1ccc2ccccc2n1	aSyn 5UTR act -121.9
COc1ccc(OCc2cc(C(=O)O)c(C)o2)cc1	aSyn 5UTR act -92.8
O=C(NCCc1ccccc1)c1ccc2nccnc2c1	none
CCOC(=O)c1sc(Nc2nc3ccc(OC)cc3s2)cc1C	aSyn 5UTR act -68.9
N#Cc1c(NC(=O)c2ccc([N+](=O)[O-])o2)sc2c1CCC2	aSyn 5UTR act -106.7
COC(=O)c1cccc(NC(=O)NC(=O)c2ccccc2Cl)c1	none
Cc1ccc(C(=O)O/N=C(\N)c2ccccn2)cc1	none
CCOC(=O)N/N=C/C(Cl)=C/c1ccccc1	aSyn 5UTR act -128
Cc1cc(=O)n2nc(-c3ccc(C(F)(F)F)cc3)sc2n1	aSyn 5UTR act -149
Cc1ccc(OCc2nc(-c3cccnc3)no2)cc1C	aSyn 5UTR act -125
COc1cc(Cn2c(-c3nonc3N)nc3ccccc32)ccc1C	none
CSC1=C(C#N)C(c2ccc(Cl)cc2)C2=C(CC(C)(C)CC2=O)N1 (centres undefined)	none
O=C1NC(=S)S/C1=C\c1coc2ccccc2c1=O	aSyn 5UTR act -85.4
C=CCNC(=S)Nc1c(C(=O)OC)[nH]c2cc(OC)ccc12	aSyn 5UTR act -91
O=C(Nc1ccc(Br)cc1)C1Cc2ccccc2O/C1=N\O (centres undefined)	aSyn 5UTR act -158
Cc1ccc2nc(Cl)c(/C=C/C(=O)c3ccco3)cc2c1	aSyn 5UTR act -151
COc1cc(C(=O)N/N=C/c2sccc2C)cc(OC)c1OC	none
COc1ccc(/C=C/C(=O)c2ccc3c(c2)OCO3)c(OC)c1	aSyn 5UTR act -84.5
Cc1ccc(NC(=O)Cn2nnc(-c3ccccc3NC(=O)c3cccs3)n2)cc1	none
O=C(CSCc1ccccc1)Nc1ccc2c(c1)OCO2	aSyn 5UTR act -154.0
N#Cc1ccsc1NC(=O)CCc1ccccc1	aSyn 5UTR act -81
COc1cccc(NC(=O)c2ccc3c(c2)CCN3S(C)(=O)=O)c1	aSyn 5UTR act -118
CN1CCN(c2ccc(NC(=O)CSc3ccccc3)cc2F)CC1	aSyn 5UTR act -107.2
O=C(Nc1ncc(Cc2cccc(Cl)c2Cl)s1)C1CCCO1 (centres undefined)	aSyn 5UTR act -128
Cc1ccc(CNc2ccc(N3CCOCC3)cc2)s1	aSyn 5UTR act -86
O=c1sc(N2CCN(c3ccc(F)cc3)CC2)nc2ccsc12	aSyn 5UTR act -179.1
COc1ccc(C(=O)Cc2ccc(F)cc2)c(OC)c1	aSyn 5UTR act -117
CCOC(=O)c1sc(=NC(=O)c2cccc(OC)c2)n(C)c1C	aSyn 5UTR act -183
COc1cccc(/C=N/NC(=O)c2ccoc2C)c1	aSyn 5UTR act -125
O=C(NCc1cccs1)c1ccc(N2CCCCC2)nc1	aSyn 5UTR act -131
Brc1ccc(/C=N/Nc2ccccc2)cc1	aSyn 5UTR act -92
N#Cc1c(NC(=S)NC(=O)c2ccccc2)sc2c1CCCC2	aSyn 5UTR act -96.4
COc1ccc(NC(=O)c2cc(-c3ccccc3Cl)on2)cc1	aSyn 5UTR act -125
Nc1c(C(=O)c2ccc(Cl)cc2)oc2ccccc12	aSyn 5UTR act -111
COc1nccnc1NS(=O)(=O)c1ccc(NCc2cc(Br)ccc2O)cc1	aSyn 5UTR act -83
O=C(c1cc(-c2ccc(Cl)c(Cl)c2)on1)N1CCCCC1	aSyn 5UTR act -193
CC1CCc2sc(NC(=S)NC(=O)c3ccccc3)c(C#N)c2C1 (centres undefined)	aSyn 5UTR act -141
CCOc1cc2nc3c4ccccc4n(C)c3nc2cc1OCC	aSyn 5UTR act -62
O=C(c1ccccc1)N1CCSc2sccc2C1=O	none
O=[N+]([O-])c1cccc2ccc(/C=C/c3ccc(F)cc3)nc12	aSyn 5UTR act -291
Oc1ccccc1-c1cc(-c2cccc(F)c2)n[nH]1	aSyn 5UTR act -234
Cc1ccc(C2/C(=C(/O)c3cnn(-c4ccccc4)c3C)C(=O)C(=O)N2CCCN2CCOCC2)o1 (centres undefined)	aSyn 5UTR act -111
N/C(=N\OC(=O)c1ccccc1F)c1ccc([N+](=O)[O-])cc1	aSyn 5UTR act -151
Cc1cc(/C=N/Nc2ncnc(N)c2[N+](=O)[O-])c(C)n1-c1ccccc1	none

Compound activity as filed in PubChem BioAssay.
